The source of these data is PubChem BioAssay (Tox21).

Each structure is given as a SMILES string. Values without a mark were called inactive. Activity calls are given as the source filed them. The call rests on the fitted dose curve; in most records, active means well fitted curve in the direction sought with a large enough effect in the repeat runs; inconclusive means weak or mixed curves; inactive means flat fitted curve, though single readings scatter.
On the % scale 0 is the no-effect control and ±100 the full control effect.

A short description of the assay: qHTS assay to test for compound auto fluorescence at 535 nm (green) in HEK293 cell free culture (AID 720682). The note with it: cell-free medium, green autofluorescence 485/535 nm, hits give high values; series mostly up to 91.3 µM; activity change: at the top concentration. The procedure, abridged: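 Each library compound, or DMSO control, is added by pintool to medium alone, comprising DMEM and 10% FBS. Emission at 535 nm following 485 nm excitation is quantified against fluorescein.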
For orientation: In qHTS, concentration-response curves come from the screen itself.
Take `OC(c1ccc(Cl)cc1)(c1ccc(Cl)cc1)c1cccnc1`: the “activity change” value was -0.0081%.
In the case of `BrCC(Br)C1CCC(Br)C(Br)C1` (stereo not given), the “activity change” value is -0.0013%.
The same measure, in the same setting: next, `CC(C)O.CC(C)O.OCCN(CCO)CCO.OCCN(CCO)CCO.[Ti]`: -0.0845%; `COC(=O)C(Br)CBr` (stereo not given): -0.0174%; `CCOP(=S)(Oc1ccc([N+](=O)[O-])cc1)c1ccccc1` (stereo not given): -0.0036%.
The same measure, in the same setting: next, `O=C(O)C(F)(F)C(F)(F)C(F)(F)C(F)(F)C(F)(F)C(F)(F)C(F)(F)C(F)(F)C(F)(F)F`: 0.0214%; `NS(=O)(=O)C(F)(F)C(F)(F)C(F)(F)C(F)(F)C(F)(F)C(F)(F)C(F)(F)C(F)(F)F`: 0.0167%.
Same read-out and setting: next, `C/C(=C\c1ccccc1)[N+](=O)[O-]`: -0.0185%.
For the molecule `Clc1cccc(SC2CCNCC2)n1`, the “activity change” value is 0.0042% [at 46 µM].
The same measure, in the same setting: as for `CC(C)(C)C(O)C(Oc1ccc(Cl)cc1)n1cncn1` (stereo not given), the figure is -0.183%; as for `O=[N+]([O-])c1cc(C(F)(F)F)cc([N+](=O)[O-])c1Cl`, -0.0635%; as for `C=CC(=O)OCC(C)O` (stereo not given), -0.0347% [at 95.7 µM].
Same read-out and setting: as for `O=C(O)CC(Cl)C(=O)O` (stereo not given), the figure is -0.0652%.
With `C=CCN1CC[C@]23c4c5ccc(O)c4O[C@H]2C(=O)CC[C@@]3(O)[C@H]1C5`, the molecule was called inactive.
For `O=C(O)C1(c2ccc3c(c2)OC[C@H](Cc2ccc(-c4ccccc4)cc2)[C@H]3O)CCCC1`, the “activity change” value was 0.006%.
